Rce1 inhib – yeast Rce1p protease inhibitors, primary screen, biochemical, fluorescence, cell-free homogeneous; yeast membranes, quenched prenylated peptide cleavage fluorescence; actives 0.27% (n = 290,000); CAAX prenyl protease 2 (Saccharomyces cerevisiae (strain ATCC 204508 / S288c)), Q03530; calls only;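 active = fall in fluorescence gain of 50% or more versus controls, with final raw signal at or below 3038400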;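 also: plate controls were neutral control wells for no effect and wells lacking membranes for full effect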
Granule exo inh – LAMP-1 surface exposure blockers, TALL-104 cells – cell-based, flow cytometry, MLPCN library, primary screen. TALL-104 LAMP-1 surface exposure; cells stimulated with thapsigargin and PMA. actives 0.66% (n = 360,000). inhibition, % at 10 µM. AID 651702, 2012;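 active = inhibition above about 55%, limit read from the data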
M18AAP inhibitor – PfM18AAP inhibitors, malaria aminopeptidase, primary screen, biochemical, QFRET, recombinant enzyme. H-Glu-NHMec fluorogenic cleavage. M18 aspartyl aminopeptidase (Plasmodium falciparum 3D7). actives 1.2% (n = 290,000). inhibition, % at 7.35 µM;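 active = inhibition above the campaign mean inhibition over all tested compounds plus 3 SD, cut at about 28% in these data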;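 also: 0% = plate median of test compound wells and 100% = 2 mM ZnCl2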
Platelet DG rel – inhibitors of platelet dense granule secretion, primary screen, cell-based, MLPCN, human platelets; inhibition, %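 (compounds screened at 7.5 µM in platelet-rich plasma)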; actives 0.22% (n = 300,000); human platelet-rich plasma, SFLLRN dense granule ATP release, luminescence;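 active = mean replicate score, as percent of positive control, at or above 50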
ABHD5 PLIN5 PPI – ABHD5-PLIN5 interaction inhibitors, primary screen, cell lysate, split luciferase complementation, luminescence; Perilipin-5 (Homo sapiens) + 1-acylglycerol-3-phosphate O-acyltransferase ABHD5 (Homo …; Split G. princeps luciferase complementation, 4 h; inhibition, % at 4 µM; actives 0.78% (n = 360,000); AID 602281, 2012;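 active = inhibition above the mean inhibition across every tested compound plus 3 SD, cut at about 22% in these data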;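 also: 0% = DMSO only wells and the 100% control is not disclosed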
Target sequence (Q00G26 whole entry, looked up): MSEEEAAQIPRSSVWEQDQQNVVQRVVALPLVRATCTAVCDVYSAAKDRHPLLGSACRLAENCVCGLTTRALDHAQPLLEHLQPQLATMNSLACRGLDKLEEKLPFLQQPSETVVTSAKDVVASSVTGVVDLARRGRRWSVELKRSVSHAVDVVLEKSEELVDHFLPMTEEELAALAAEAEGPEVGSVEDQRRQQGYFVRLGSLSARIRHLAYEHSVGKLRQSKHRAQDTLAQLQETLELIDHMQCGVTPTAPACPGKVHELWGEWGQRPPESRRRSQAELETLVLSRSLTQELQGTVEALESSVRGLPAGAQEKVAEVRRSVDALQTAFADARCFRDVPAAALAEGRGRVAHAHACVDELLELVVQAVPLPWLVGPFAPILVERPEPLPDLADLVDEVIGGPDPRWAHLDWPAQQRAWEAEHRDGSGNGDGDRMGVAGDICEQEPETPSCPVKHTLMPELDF
Target sequence (Q8WTS1 whole entry, looked up): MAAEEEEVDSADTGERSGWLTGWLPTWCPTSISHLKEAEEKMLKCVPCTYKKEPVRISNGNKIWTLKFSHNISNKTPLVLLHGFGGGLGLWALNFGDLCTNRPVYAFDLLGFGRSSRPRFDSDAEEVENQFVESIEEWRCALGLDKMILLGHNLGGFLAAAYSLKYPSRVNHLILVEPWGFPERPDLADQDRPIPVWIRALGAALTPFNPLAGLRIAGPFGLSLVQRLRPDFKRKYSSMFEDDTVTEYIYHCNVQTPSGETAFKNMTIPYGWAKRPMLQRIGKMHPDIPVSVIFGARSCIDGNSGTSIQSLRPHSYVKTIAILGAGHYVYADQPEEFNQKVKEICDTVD
ABHD5 PLIN5 conf – ABHD5-PLIN5 interaction inhibitors, confirmation, biochemical, luminescence. actives 67% (n = 2,200). inhibition, % at 4 µM. shares compounds with ABHD5 PLIN5 PPI; in the data active = inhibition above about 23%;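 also: 0% = DMSO vehicle wells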
HNF4 split-luc – HNF4 dimerization inhibitors, counter-screen for ABHD5-PLIN5 interaction inhibitor project, biochemical, split-luciferase complementation, luminescence | shares compounds with ABHD5 PLIN5 PPI | inhibition, % at 4 µM | actives 77% (n = 2,200) | AID 651674, 2012;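 active = mean inhibition across replicate wells exceeding the computed hit threshold, cut at about 13% in these data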;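 also: light from luciferase halves that rejoin when HNF4 fusion proteins dimerize; 0% = DMSO only wells and the 100% control is not given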
Active calls of the source: *; i = inactive; nt = no result given; ! = not active in a repeat. The list is not random: actives were taken first. Their share in the collection is about 2.6%.

SMILES	Rce1 inhib	Granule exo inh	M18AAP inhibitor	Platelet DG rel	ABHD5 PLIN5 PPI	ABHD5 PLIN5 conf	HNF4 split-luc
Cc1nc([N+](=O)[O-])c(Br)n1Cc1ccc(Cl)c(Cl)c1	i	-3	-2	-5	24*	35*	38*
C[N+](C)(C)CC(=O)N1CCN(c2ccc3ccccc3n2)CC1	i	8	-1	-4	2	nt	nt
CC1CCCCN1C(=O)COC(=O)/C=C/c1ccc2ccccc2n1 (stereo not given)	i	-1	2	8	12	nt	nt
Cc1ccc(C(=O)C(C(=O)/C=C/c2ccccc2)=C2SCCCS2)cc1	i	1	9	4	31*	66*	50*
O=C(/C=C/c1cccnc1)c1cccc(O)c1	i	-2	20	-11	63*	81*	90*
O=C(Cc1ccccc1)N/N=C/c1cc(Br)cs1	i	-4	-4	-8	-1	nt	nt
COc1ccc(-n2nc(C(=O)O)nc2-c2ccccc2)cc1	i	6	-6	11	-8	nt	nt
O=c1[nH]c(/C=C/c2cccnc2)c([N+](=O)[O-])c(=O)[nH]1	i	0	6	3	40*	56*	41*
COc1cccc(-c2nc(CS(=O)(=O)CC(=O)Nc3cccc(C(C)=O)c3)c(C)o2)c1	i	2	-7	-11	3	nt	nt
O=C(c1ccccc1)c1ccc2ccccc2c1	nt	-1	nt	nt	-5	nt	nt
CCN(CC1CCCN(CCc2cccc(OC)c2)C1)C(=O)C=C(C)C (stereo not given)	i	22	-1	-3	-2	nt	nt
Cc1noc(/C=C/c2ccc(-c3ccccc3Cl)o2)c1[N+](=O)[O-]	i	0	2	13	0	nt	nt
COC(=O)C1=C(C)NC2=C(C(=O)CCC2)C1c1ccc(-c2ccsc2C(=O)OC)o1 (stereo not given)	i	15	-5	7	24*	8	10
O=C(N/N=C/c1ccc(Br)o1)c1cccnc1	i	-2	3	5	-3	nt	nt
Cc1[nH]nc(-c2cccnc2)c1N=NN(C)C	nt	2	nt	nt	62*	73*	79*
Cc1cc(C)c(NC(=O)CN2CCN3CCCC3C2)c(C)c1 (stereo not given)	i	-12	1	-6	32*!	33*	1
Cc1ccc(C(=O)Nc2nc(-c3ccco3)c(-c3ccco3)s2)o1	nt	44	nt	nt	28*	17	17*
CCn1c(SCC(=O)N/N=C/C=C/c2ccco2)nnc1-c1ccc(OC)cc1	i	0	12	5	30*	17	40*
COc1ccc(CCNC(=O)c2cccc(S(=O)(=O)N3CCOCC3)c2)cc1OC	nt	-3	nt	nt	27*	4	10
COc1ccc(-c2cc(C)no2)cc1S(=O)(=O)N(C)Cc1ccco1	i	0	-5	16	-10	nt	nt
CC(C)(C)c1cc(C(=O)CCN2CCOCC2)cc(C(C)(C)C)c1O	i	19	-8	-5	32*	12	32*
Cc1ccc(CSC2=NCCN2S(=O)(=O)c2ccc(C)cc2)cc1	nt	-1	nt	nt	-7	nt	nt
CSC1=N/C(=C\c2c(F)cccc2Cl)C(=O)S1	i	-2	2	-2	0	nt	nt
O=c1[nH]c(/C=C\c2cccc(Cl)c2)nc(O)c1[N+](=O)[O-]	i	2	10	2	51*	88*	75*
CCS(=O)(=O)N1CCC(C(=O)NCc2cccc(OC)c2)CC1	i	-3	3	1	-12	nt	nt
SMILES	Rce1 inhib	Granule exo inh	M18AAP inhibitor	Platelet DG rel	ABHD5 PLIN5 PPI	ABHD5 PLIN5 conf	HNF4 split-luc
O=C(Nc1sc2c(c1C(=O)O)CCCC2)c1ccc(F)cc1	i	12	-1	-4	4	nt	nt
COc1ccc([C@H]2CC(=O)C=C(/C=C/c3ccccc3)C2)cc1OC	nt	-1	nt	nt	1	nt	nt
CCOC(=O)CN(Cc1ccccc1)S(=O)(=O)c1ccc(NC(C)=O)cc1	i	-2	6	-5	4	nt	nt
COc1ccc(NC(=O)Nc2nc3ccccc3s2)cc1	i	-2	-6	-1	-6	nt	nt
N#Cc1ccc(C(C(=O)Nc2ccc3c(c2)OCCO3)n2c(=O)c(-c3ccco3)nc3ccccc32)cc1 (stereo not given)	nt	-6	nt	nt	31*	32*	8
O=C(Nc1ccccc1)c1ccc2nc(-c3ccco3)c(-c3ccco3)nc2c1	i	1	16	-4	30*	49*	32*
CSC1=NCCN1C(=O)Cc1ccc(F)cc1	i	-3	-3	-9	9	nt	nt
CC(C)(C)NC(=O)C(c1cc2ccccc2o1)n1c(=O)c(-c2ccco2)nc2ccccc21 (stereo not given)	nt	11	nt	nt	79*	84*	16*
CC(C)N1C/C(=C/c2ccsc2)C(=O)/C(=C/c2ccsc2)C1	i	1	-3	-1	28*	85*	78*
COc1ccc(NC(=O)Cn2nc(C(F)(F)F)c3c2CCCC3)cc1OC	i	-1	-1	-15	-7	nt	nt
CC(=O)c1ccc(NC(=O)C(C)OC(=O)c2cccc(-n3cnnn3)c2)cc1 (stereo not given)	i	-2	nt	-7	0	nt	nt
NC(=O)N/N=C/c1ccc(-c2cccc(C(F)(F)F)c2)o1	i	-6	-4	5	-5	nt	nt
CCCCNC(=O)C1C(c2ccccc2)=Nc2ccccc2N1C(=O)c1ccc(C(F)(F)F)cc1 (stereo not given)	nt	3	nt	nt	-2	nt	nt
CCOc1ccc(NC(=S)N(CCCN2CCOCC2)Cc2cn(C)c3ccccc23)cc1	i	-2	-2	-1	15	nt	nt
CC(C)OC(=O)CN1C(=O)S/C(=C/c2ccc(N3CCCCC3)o2)C1=O	i	63*	9	4	34*	61*	102*
COc1ccc(CN2CCCC(CO)(Cc3ccc(F)cc3)C2)cc1C (stereo not given)	i	43	0	2	0	nt	nt
CCOP(=O)(c1c(F)c(F)c(F)c(F)c1F)C(O)c1ccccc1 (stereo not given)	i	1	1	4	0	nt	nt
Cc1cccc2sc(N(CCCN(C)C)C(=O)CCc3ccccc3)nc12	i	18	1	0	26*	20	6
O=C(C=Cc1ccco1)c1ccc([N+](=O)[O-])cc1	nt	-4	nt	nt	35*	47*	42*
O=C(CC(=O)c1ccccc1)Nc1cccnc1Cl	i	3	-24	4	27*	13	18*
